Source: PubChem BioAssay (EPA / NIEHS)
Activity calls are given as the source filed them. The calls were made as follows: active = hit-call score of the fitted dose curve at least 0.9, where 1 is the maximum; inactive = score below 0.9.

Experiment: ATG_M_61_CIS: Attagene CIS-FACTORIAL HepG2 Assay for M61 Transcription Factor (Internal Marker) (AID 2282937)
Conditions: HepG2 Attagene CIS-FACTORIAL M61 internal marker reporter; actives raise or lower the signal
Procedure: ATG_CIS is a cell-based, multiplexed-readout assay that uses HepG2, a human liver cell line, with measurements taken at 24 hours after chemical dosing in a 24-well plate.ATG_M_61_CIS is one of 52 assay component(s) measured or calculated from the ATG_CIS assay. It is designed to make measurements of mRNA induction, a form of inducible reporter, as detected with fluorescence intensity signals by Reverse transcription polymerase chain reaction (RT-PCR) and Capillary electrophoresis technology.Data from the assay component ATG_M_61_CIS was analyzed into 1 assay endpoint. This assay endpoint, ATG_M_61_CIS, was analyzed with bidirectional fitting relative to DMSO as the negative control and baseline of activity. Using a type of inducible reporter, measures of mRNA for gain or loss-of-signal activity can be used to understand the background control at the transcription factor-level as they relate to the gene . Furthermore, this assay endpoint can be referred to as a secondary readout, because this assay has produced multiple assay endpoints where this one serves a background control function. To generalize the intended target to other relatable targets, this assay endpoint is annotated to the background measurement intended target family, where the subfamily is internal marker.
Human liver HepG2 cells are transiently transfected with multiple reporter transcription units (MRTUs) in 6-well plates using FuGene 6 reagent (Roche; 3 ml FuGene/1 mg DNA). The MRTU constructs are regulated by a cis-regulating element (promoter). […] A major difference between the CIS and TRANS system is that in CIS activities of endogenous TFs are measured, whereas the TRANS assay evaluates changes in activities of exogenous, chimeric NR-Gal4 proteins. […] At the end of 24 hour incubation, total RNA was isolated using TriZol reagent (Invitrogen). The isolated RNA is then reverse-transcribed using oligo(dT) primer and Mo-MLV reverse transcriptase (Invitrogen) with DNAse I (Ambion) treatment for 30 min. The one-tenth of the produced cDNA was amplified by PCR using Taq DNA polymerase (Invitrogen) and two reporter sequence-specific primers. The PCR products were fluorescently labeled by primer extension with 6-arboxyfluorescein (6-FAM) 5'-labeled reporter sequence-specific primer (2 min at 95 C, 20 s at 68 C and 10 min at 72 C) and these products were digested with 5U of HpaI (New England Biolabs) for 2h at 37 C. The fragments were purified using Qiaquick PCR columns (Qiagen), analyzed on an ABI 3130xL genetic analyzer (Applied Biosystems) with peak positions identified by using a set of X-rhodamine (ROX)-labeled MapMarker1000 molecular weight standards (BioVentures). The raw capillary electrophoresis data was processed using Attagraph software (Attagene).

outcome, inactive:
O=C(CC(=O)c1ccccc1)c1ccccc1, C=Cc1ccncc1, CC(C)CC(C)CC(O)CC(C)C (stereo not given), O=C(Nc1ccc2c(c1)Cc1ccccc1-2)C(F)(F)F, CCCCCCC(C)Nc1ccc(Nc2ccccc2)cc1 (stereo not given), C=C(C)C1CC=C(C)C(=O)C1 (stereo not given), CCCSc1ccc2nc(NC(=O)OC)[nH]c2c1, C#CC(C)(O)CC(C)C (stereo not given), Nc1ccc(Cl)c([N+](=O)[O-])c1, OCCc1ccccc1, CCCCCCCCC=CCCCCCCCC1=NCCN1CCO, CC(C)(C)OC(=O)c1ccc(O)cc1, [Cl][Au]([Cl])[Cl], C=C1C[C@]23C[C@@]1(O)CC[C@H]2[C@@]12C=C[C@H](O)[C@@](C)(C(=O)O1)[C@H]2[C@@H]3C(=O)O, O=P(O)(O)O, Nc1ccc2cc(S(=O)(=O)O)cc(O)c2c1N=Nc1ccccc1C(F)(F)F, O=C1NC2NC(=O)NC2N1 (stereo not given), CCCCC1CCC(O)CC1 (stereo not given), C=C1CC[C@H](O)C/C1=C/C=C1\CCC[C@]2(C)[C@@H]([C@H](C)/C=C/[C@H](C)C(C)C)CC[C@@H]12, CCCCCc1ccco1, CCCCCCCC(=O)OCC(O)CO (stereo not given), Cc1ccc(S(=O)(=O)Oc2ccc(N=Nc3ccc(-c4ccc(N=Nc5c(O)ccc6cc(S(=O)(=O)O)cc(S(=O)(=O)O)c56)c(C)c4)cc3C)cc2)cc1, CCCC(=O)C(CC)Sc1ccoc1C (stereo not given), CC(=O)CC(=O)Nc1ccccc1, CCCCCCCCCCCCS(=O)(=O)Cl, CC(=O)C(C)O (stereo not given), CC(=O)CC(=O)Nc1ccc(C)cc1C, COc1ccc(CCN2CCC(Nc3nc4ccccc4n3Cc3ccc(F)cc3)CC2)cc1, Nc1ccc2c(O)cc(S(=O)(=O)O)cc2c1, CC=Cc1ccc(OCC)c(O)c1, CC(C)=CCCC(C)CC(=O)O (stereo not given), OC[C@H]1O[C@@H](Oc2ccc(O)cc2)[C@H](O)[C@@H](O)[C@@H]1O, CCN(CCN)c1cccc(C)c1, CCCC[P+](CCCC)(CCCC)CCCC, CCN(CC)C(=O)N(CC)CC, CC(=O)C1(C)CC2=C(CCCC2(C)C)CC1C (stereo not given), COC(=O)c1ccc(OC)cc1, Cc1ccc(N)c(S(=O)(=O)O)c1, O=C(O)COCC(=O)O, Nc1c(S(=O)(=O)O)cc(Br)c2c1C(=O)c1ccccc1C2=O
